Screening results as filed in PubChem BioAssay.
An excerpt weighted towards active compounds, which were near 2.8% of everything screened.
TWEAK Fn14 block: inhibitors of TWEAK-Fn14 signaling, primary screen, luciferase reporter cells, uHTS. TWEAK-stimulated Fn14 reporter cells, luciferase luminescence, 8 h. inhibition, % at 10 µM. hit rate 2% among 360,000. AID 1159606, 2016; in the data active = inhibition above about 50%
EWS-Fli inh: EWS/Fli-driven NR0B1 reporter inhibitors, primary screen, A673 cells, NR0B1 luciferase, luminescence, MLPCN library. viability-normalised. inhibition, % at 12.6 µM. hit rate 0.67% among 350,000. AID 651661, 2012;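 active = mean inhibition of at least 50% after viability correction, with every replicate also passing that limit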;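 note: firefly luciferase signal divided by Alamar Blue viability fluorescence both relative to DMSO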
TROY signal inh: inhibitors of TROY-driven NF-kB signaling, primary screen, Q293 LMP1-TROYcd cells, NF-kB luciferase, uHTS; Q293 LMP1-TROYcd NF-kB luciferase reporter, 4 h; AID 1347056, 2019; hit rate 0.98% among 360,000; inhibition, % at 10 µM;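 active = compounds whose plate-normalised and pattern-corrected inhibition of the luciferase reporter signal at the single screening dose is 50% or more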
PAX8 reporter: inhibitors of PAX8-driven TPO luciferase reporter, primary screen, RMG-I cells, single concentration; hit rate 1.2% among 360,000; inhibition, % at 12.6 µM; SteadyGlo, 24 h;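 active = mean replicate inhibition at least 60% with every replicate also reaching 60%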;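 note: luciferase light reporting Pax8 driven TPO promoter activity; plate controls were median of neutral control wells for no effect and mitoxantrone controls for full effect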
LGR2 inh: inhibitors of bursicon-induced LGR2 CRE-luciferase signal, primary screen, cell-based, HEK293, CRE-luciferase reporter, bursicon stimulation; Drosophila bursicon receptor LGR2 (rickets); bursicon-stimulated, 4 h; inhibition, % at 9.99 µM; hit rate 0.35% among 380,000; AID 720647, 2013;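 active = drop in luminescence signal, shown as inhibition above about 50% in the replicate tests, limit read from the data, passing the limit was not always enough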;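 note: agonist challenge used bursicon conditioned medium at about half maximal strength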
* hit, by the source's call; . = no result shown; ! = not active in a repeat.

SMILES	TWEAK Fn14 block	EWS-Fli inh	TROY signal inh	PAX8 reporter	LGR2 inh
Cc1cccc(C)c1OCC(=O)OCC(=O)Nc1ccc(Cl)cn1	0	3	0	-4	0
C[C@H](O)C#Cc1cnc2c(c1)C(=O)N([C@H](C)CO)C[C@H](C)[C@H](CN(C)C(=O)c1ccncc1)O2	.	-8	.	.	7
C[C@H]1CN([C@@H](C)CO)C(=O)c2cc(NC(=O)C3CC3)ccc2O[C@H]1CN(C)Cc1ccc(C(=O)O)cc1	.	.	.	-28	10
O=c1[nH]c(CSc2ccccn2)nc2c1cnn2-c1ccccc1	2	.	-6	-7	-10
CC(C)C1Nc2c(O)cc(Cl)c([N+](=O)[O-])c2C2C=CCC21 (stereo not given)	27	9	58*	-7	13
COc1cc(OC)c(OC)cc1/C=C1\CC(C)C/C(=C\c2cc(OC)c(OC)cc2OC)C1=O (stereo not given)	64*	5	37	74*	16
COc1ccc(Oc2ccc(/C=N/NC(=O)c3cccnc3)cc2[N+](=O)[O-])cc1	8	7	-13	-42	.
Cc1ccc2nsnc2c1NS(=O)(=O)c1c(C)ccc2nsnc12	-4	.	-7	-3	.
CCN(Cc1ccccc1)c1ccc(/C=C(\C#N)c2ccccn2)cc1	-1	.	-11	-212	-97
COCCN(C(=O)COC(=O)/C=C/c1ccc(OC)c(OC)c1)c1c(N)n(Cc2ccccc2)c(=O)[nH]c1=O	-20	-7	8	-10	-3
c1cc2[nH]snc2c2nc(C3CC3)nc12	62*	.	40	.	.
COC(=O)C[C@@H]1CC[C@H]2[C@H](COc3ccc(NC(=O)Cc4cccs4)cc3C(=O)N2C)O1	.	9	.	-7	-5
COc1cc(OC)cc(C2=Cc3ccccc3C(CC(C)=O)N2c2ccc(-c3cccs3)cc2)c1 (stereo not given)	-2	3	-20	70*	2
COc1ccc(/C=C/C(=O)c2ccc(NC3=NCCCS3)cc2)cc1OC	72*	6	29	23	-8
CCCn1c(SCC(=O)N2c3ccccc3Sc3ccccc32)nc2c1c(=O)n(C)c(=O)n2C	-25	.	50*	.	.
C[C@@]12C(=O)Nc3ccc(Br)cc3C(=O)N1[C@H]1c3cc(Br)ccc3OC[C@@H]1[C@@H]2c1ccccc1	-25	10	11	31	12
COc1ccc(C2=Nn3c(nnc3-c3ccccc3OC)SC2)cc1OC1CCOC1 (stereo not given)	6	36	38	68*	0
COc1ccc(CCNC(=O)c2cc(C(=O)c3cc(Cl)ccc3O)cn(CCc3ccc(OC)cc3)c2=O)cc1	46	.	17	80*	6
C[C@@H]1CCCCO[C@@H](CN(C)CC2CCCCC2)[C@@H](C)CN([C@H](C)CO)C(=O)c2cc(NC(=O)Nc3ccc(C(F)(F)F)cc3)ccc2O1	.	-11	.	-21	-11
COc1ccc(C=C2c3ccccc3C(=O)c3ccccc32)c(OC)c1	-3	52*	-12	59	0
C[C@@H]1CN([C@@H](C)CO)C(=O)c2ccccc2-c2ccccc2CO[C@H]1CN(C)C(=O)c1ccncc1	.	-8	.	-13	7
CCC(=O)N1[C@@H]2Cn3c(ccc(-c4ccccc4)c3=O)[C@H]1[C@@H](C(=O)N(C)C)[C@@H]2CO	.	1	.	-4	12
COc1cccc(NC(=O)COC(=O)c2c3c(nc4ccccc24)CCC(C)C3)c1 (stereo not given)	57*	.	36	.	.
COc1ccc(CCn2c(N)c(C(=O)NCc3ccco3)c3nc4ccccc4nc32)cc1OC	43	.	35	.	.
O=S(=O)(c1ccc(F)cc1)N1CCCCN2[C@@H](CO)[C@@H](c3ccc(C#CC4CCCC4)cc3)[C@@H]2C1	.	14	.	44	.
SMILES	TWEAK Fn14 block	EWS-Fli inh	TROY signal inh	PAX8 reporter	LGR2 inh
Cc1c(CCCl)c(Cl)n2c(nc3ccccc32)c1C#N	109*	46	27	87*	24
CN1C(=O)N(C)c2ccc(Br)c3cccc1c23	18	-2	65*	-28	6
CC(=O)Oc1ccc2ccccc2c1C(NC(=O)Cc1ccccc1)c1ccc(Cl)cc1 (stereo not given)	55*	.	36	85*	.
COc1cc(CNc2ccc(N3CCCC3)cc2)cc(Cl)c1OC	32	0	20	14	.
O=C(CSc1nnc(-c2ccc(Br)cc2)o1)Nc1cccc(C(=O)O)c1	-29	.	-69	83*	17
Cn1c(SCC(=O)NCC2CCCO2)nnc1-c1c[nH]c2ccccc12 (stereo not given)	12	-5	13	10	-10
O=C(C[C@@H]1C[C@H]2c3cc(NS(=O)(=O)c4ccc(F)cc4)ccc3O[C@H]2[C@@H](CO)O1)NCc1ccccc1	.	-16	.	9	-5
Cc1ccc(NC(=S)Nc2cccc3ccccc23)cc1	40	17	66*	.	4
CC(O)CNc1ncnc2nc[nH]c12 (stereo not given)	4	.	6	-4	.
COc1ccc(CCNC2=C(Cl)C(=O)N(CCc3ccc(OC)c(OC)c3)C2=O)cc1OC	51*	.	11	20	.
CN1c2ccc(-c3ccc(F)cc3)cc2[C@H]2[C@H](CCN2C(=O)c2cccnc2)[C@@H]1CO	.	4	.	-4	-1
COc1cccc(S(=O)(=O)N2CCCCN3[C@H](C2)[C@@H](c2ccc(C#CC4CC4)cc2)[C@@H]3CO)c1	.	2	.	13	6
C[C@H](CO)N1C[C@H](C)[C@@H](CN(C)S(=O)(=O)c2ccccc2)Oc2c(NC(=O)C3CCOCC3)cccc2C1=O	.	1	.	-16	10
COc1ccc(/C=N/NC(=O)c2ccoc2C)cc1COc1c(C)cccc1C	74*	.	41	2	.
C[C@@H]1CCCCO[C@@H](CN(C)Cc2ccccc2)[C@@H](C)CN([C@H](C)CO)C(=O)c2cc(NC(=O)C3CCCCC3)ccc2O1	.	1	.	8	-12
N#CNC(=Nc1ccccc1)SCc1ccc(C(=O)O)cc1	1	-1	2	3	-14
C[C@H]1CN([C@@H](C)CO)C(=O)Cc2cc(NC(=O)Cc3cn(C)c4ccccc34)ccc2O[C@H]1CN(C)Cc1ccc(Oc2ccccc2)cc1	.	8	.	22	33
COc1ccc(/C=C2\COc3ccccc3C2=O)cc1OC	54*	.	-2	-15	-22
CCc1ccc(-c2nn(-c3ccccc3)cc2C2SCC(=O)N2Cc2ccco2)cc1 (stereo not given)	53*	.	1	.	.
O=C(CSc1ncnc2c1oc1ccccc12)Nc1ccccc1C(F)(F)F	91*	-9	82*	0	2
